# Data as given in PubChem BioAssay (NCATS).
# Records with an inconclusive call do not appear. A call without a number means that no potency is given here. Calls of active or inactive are those of the source. Unless noted, the call rests on the fitted dose curve; in most records, active means well fitted curve in the direction sought with a large enough effect; inconclusive means small, poorly fitted or top-dose-only effect, or another doubt; inactive means no such curve, though single readings can be large; an effect the other way counts as inactive or inconclusive.
# Columns and labels:
# [1] = biological target: Calcium and integrin-binding protein 1 (Homo sapiens) (UniProt Q99828); assay: Primary qHTS for Identification of Calcium Integrin Binding Protein 1 (CIB1) Competitor (AID 1508620);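 further: GST tagged CIB1 binding a fluorescein labelled alphaIIb integrin peptide tracer; top concentration of the series differs between compounds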
# Outline: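 Fluorescence polarization competition: GST-tagged CIB1 (1 uM final) preincubated with compound 15 min at room temperature, then FITC-labelled alphaIIb peptide (100 nM final) added. After 15 min at room temperature, polarization read at Ex 480/Em 540.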
# [2] = Counterscreen qHTS for small molecule stabilizers of the endoplasmic reticulum resident proteome: GLuc-NoTag assay (AID 1508627);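 further: SH-SY5Y cells given compound then 100 nM thapsigargin to empty ER calcium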
# Outline: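 SH-SY5Y cells stably expressing constitutively secreted GLuc without SERCaMP tag, exposed to compound for 19 hr, then to 100 nM thapsigargin for 4 hr at 37C. Medium luciferase was read by coelenterazine luminescence without lysis.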
# [3] = qHTS drug screen for cell cycle checkpoint inhibitors in PARPi-resistant BRCA-mutant ovarian cancer cell lines. (AID 1963452; calls by dose curve); settings: PEO1/OlaR viability, CellTiter-Glo luminescence, 96 h, stronger effect = lower value
# Outline: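 PEO1, PEO4 and PEO1/OlaR ovarian cancer cells, 600 per well, exposed 96 h at 37C to a dilution series. Viability read by CellTiter-Glo luminescence, normalized to DMSO and empty wells; activity summarized as Z-AUC.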
# [4] = biological target: RecQ-like DNA helicase BLM (Homo sapiens) (UniProt P54132); assay: qHTS Validation Assay for Inhibitors of Bloom's syndrome helicase (BLM) (AID 2364)
# Outline: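 50 nM BLM preincubated 15 min at room temperature with compound in pH 8.0 Tris buffer containing 2.5 ug/ml poly(dI-dC); started with 200 nM TAMRA/BHQ-2 forked duplex and 2 mM ATP (final). Unwinding read as TAMRA fluorescence increase, two reads 2 h apart.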
# [5] = Validation screen for small molecules that induce DNA re-replication in MCF 10A normal breast cells (AID 463097); further: nearly all actives have a fitted effect of over 60% in size
# Outline: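 Following 48 hr compound incubation (37 C, 5% CO2), MCF 10A cells receive Hoechst for 40 min at 37 C. Nuclei are then scanned (excitation 405 nm, emission 500-530 nm) for total fluorescence intensity.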
# [6] = Cell Viability - SH-SY5Y (AID 544); settings: SH-SY5Y neuroblastoma cell viability; viability change, negative = cytotoxic: at 92.2 µM (top of the series); further: nearly all actives have a fitted effect of over 55% in size
# Outline: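 Human neuroblastoma SH-SY5Y cells (1500/well) in complete medium were exposed to compounds for 40 hr at 37 °C; intracellular ATP was then quantified by CellTiter-Glo luminescence after 20 min at room temperature. AC50 came from Hill-equation concentration-response fits.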
# [7] = Cell Viability - LYMP2-019 (AID 973); further: nearly all actives have a fitted effect of over 55% in size
# Outline: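 Human lymphoblastoid cells were seeded at 2500 cells/well, preincubated 5 hr at 37 C, then exposed to compounds for 24 hr at 37 C in complete medium. Intracellular ATP was measured by CellTiter-Glo luminescence; AC50 from Hill fits.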
# [8] = Cell Viability - LYMP2-023 (AID 975);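 further: cellular ATP measured by luciferase luminescence as viability proxy; nearly all actives have a fitted effect of over 55% in size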
# Outline: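 Human lymphoblastoid cells (2500/well) were preincubated 5 hr at 37 C, then exposed to compounds for 24 hr at 37 C in complete medium. Cellular ATP was read by CellTiter-Glo luminescence, and AC50 came from Hill-equation fits.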
# [9] = Cell Viability - LYMP2-006 (AID 978); further: nearly all actives have a fitted effect of over 60% in size
# Outline: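 In this cytotoxicity screen, the human lymphoblastoid line grew in complete medium with test compounds for 24 hr at 37 C. Cellular ATP served as the viability signal.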
# [10] = Cell Viability - LYMP1-002 - Assay at 24 hr (AID 993)
# Outline: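 Human lymphoblastoid LYMP1-002 cells, 2500/well in complete medium, were treated with compounds for 24 h at 37 C; intracellular ATP was read by CellTiter-Glo luminescence. AC50 values came from Hill-equation fits of qHTS concentration-response data.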
# [11] = biological target: Peroxisome proliferator-activated receptor delta (Homo sapiens) (UniProt Q03181); assay: qHTS assay for small molecule agonists of peroxisome proliferator-activated receptor delta signaling (AID 588534; calls by dose curve)
# Outline: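 Cell-based beta-lactamase reporter assay run in agonist mode: cells seeded and incubated 5 hrs at 37 C, compounds added and incubated 18 hrs at 37 C. CCF4 dye fluorescence read after 2 hrs at RT; EC50 and efficacy from Hill fits.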
# [12] = Cell Viability - H-4-II-E (AID 543); further: nearly all actives have a fitted effect of over 35% in size
# Outline: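 Rat hepatoma H-4-II-E cells (1500/well) were plated, incubated 5 hr at 37 °C, then exposed to compounds for 40 hr at 37 °C. Cellular ATP was read by CellTiter-Glo luminescence; AC50 came from Hill-equation fits of concentration-response data.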
# [13] = Cellular Toxicity (caspase-3) N2a (AID 665); settings: N2a cells, luminescence, normalized: DMSO 0%, 10 µM staurosporine 100%; at 92.2 µM (top of the series);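 further: compound exposure lasted 16 h at 37 °C before readout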
# Outline: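 Mouse N2a neuroblastoma cells (1500/well) were treated with compounds for 16 h at 37 °C, then caspase-3/7 activity was read by Caspase-Glo luminescence after 1 h at room temperature. Data were normalized to DMSO and 10 uM staurosporine; AC50 from Hill fits.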
# [14] = Cell Viability - LYMP2-001 (AID 921); further: nearly all actives have a fitted effect of over 70% in size; further: potency means the concentration at half of the fitted maximal effect
# Outline: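 A lymphoblastoid cell line of human origin was treated with library compounds across a concentration series for 24 hours, and viable cell number was estimated from ATP-driven luciferase light output. Hill modeling gave AC50.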
# [15] = Cell Viability - LYMP2-010 (AID 981); further: nearly all actives have a fitted effect of over 55% in size; further: potency means the concentration at half of the fitted maximal effect
# Outline: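 Human lymphoblastoid LYMP2-010 cells (2500/well) were preincubated 5 hr at 37 C, then exposed to compounds for 24 hr at 37 C in complete medium. Intracellular ATP was measured by CellTiter-Glo luminescence after 30 min at room temperature; AC50 from Hill-fitted concentration-response.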
# [16] = Cell Viability - LYMP2-022 (AID 987); further: nearly all actives have a fitted effect of over 55% in size
# Outline: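 Human lymphoblastoid cells, 2500/well, preincubated 5 hr at 37 C, then exposed to compounds over a concentration range for 24 hr at 37 C in complete medium. Viability read as intracellular ATP by CellTiter-Glo luminescence after 30 min at room temperature; AC50 from Hill fits.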
# [17] = Cell Viability - LYMP2-024 (AID 988); further: nearly all actives have a fitted effect of over 60% in size
# Outline: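 Human lymphoblastoid cells (2500/well) in complete medium were preincubated 5 hr at 37 C, then exposed to compounds for 24 hr at 37 C. Intracellular ATP was read by CellTiter-Glo luminescence; AC50 from Hill-equation fits of concentration-response data.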
# [18] = Cell Viability - LYMP1-002 - Assay at 40 hr (AID 994); further: nearly all actives have a fitted effect of over 60% in size
# Outline: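 Human lymphoblastoid cells, 2500/well in complete medium, were preincubated 5 hr at 37 C, then exposed to compounds for 40 hr at 37 C. Intracellular ATP was read by CellTiter-Glo luminescence after 30 min at room temperature; AC50 from Hill-equation fits.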
# [19] = qHTS assay for small molecule activators of the human pregnane X receptor (PXR) signaling pathway (AID 720659; call rule not given here)
# [20] = MultiTox-Fluor Cytotoxicity Assay - LYMP1-002 - Live Cells (AID 955)
# Outline: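 Human lymphoblastoid LYMP1-002 cells, 2500/well in complete medium, rested 5 hr at 37 C, then exposed to compounds for 16 hr at 37 C. Live-cell protease cleavage of GF-AFC read by fluorescence (Ex/Em 405/510) after 60 min at room temperature; AC50 from Hill fits.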
# Chain of RecQ-like DNA helicase BLM (Homo sapiens) (P54132 whole entry, looked up): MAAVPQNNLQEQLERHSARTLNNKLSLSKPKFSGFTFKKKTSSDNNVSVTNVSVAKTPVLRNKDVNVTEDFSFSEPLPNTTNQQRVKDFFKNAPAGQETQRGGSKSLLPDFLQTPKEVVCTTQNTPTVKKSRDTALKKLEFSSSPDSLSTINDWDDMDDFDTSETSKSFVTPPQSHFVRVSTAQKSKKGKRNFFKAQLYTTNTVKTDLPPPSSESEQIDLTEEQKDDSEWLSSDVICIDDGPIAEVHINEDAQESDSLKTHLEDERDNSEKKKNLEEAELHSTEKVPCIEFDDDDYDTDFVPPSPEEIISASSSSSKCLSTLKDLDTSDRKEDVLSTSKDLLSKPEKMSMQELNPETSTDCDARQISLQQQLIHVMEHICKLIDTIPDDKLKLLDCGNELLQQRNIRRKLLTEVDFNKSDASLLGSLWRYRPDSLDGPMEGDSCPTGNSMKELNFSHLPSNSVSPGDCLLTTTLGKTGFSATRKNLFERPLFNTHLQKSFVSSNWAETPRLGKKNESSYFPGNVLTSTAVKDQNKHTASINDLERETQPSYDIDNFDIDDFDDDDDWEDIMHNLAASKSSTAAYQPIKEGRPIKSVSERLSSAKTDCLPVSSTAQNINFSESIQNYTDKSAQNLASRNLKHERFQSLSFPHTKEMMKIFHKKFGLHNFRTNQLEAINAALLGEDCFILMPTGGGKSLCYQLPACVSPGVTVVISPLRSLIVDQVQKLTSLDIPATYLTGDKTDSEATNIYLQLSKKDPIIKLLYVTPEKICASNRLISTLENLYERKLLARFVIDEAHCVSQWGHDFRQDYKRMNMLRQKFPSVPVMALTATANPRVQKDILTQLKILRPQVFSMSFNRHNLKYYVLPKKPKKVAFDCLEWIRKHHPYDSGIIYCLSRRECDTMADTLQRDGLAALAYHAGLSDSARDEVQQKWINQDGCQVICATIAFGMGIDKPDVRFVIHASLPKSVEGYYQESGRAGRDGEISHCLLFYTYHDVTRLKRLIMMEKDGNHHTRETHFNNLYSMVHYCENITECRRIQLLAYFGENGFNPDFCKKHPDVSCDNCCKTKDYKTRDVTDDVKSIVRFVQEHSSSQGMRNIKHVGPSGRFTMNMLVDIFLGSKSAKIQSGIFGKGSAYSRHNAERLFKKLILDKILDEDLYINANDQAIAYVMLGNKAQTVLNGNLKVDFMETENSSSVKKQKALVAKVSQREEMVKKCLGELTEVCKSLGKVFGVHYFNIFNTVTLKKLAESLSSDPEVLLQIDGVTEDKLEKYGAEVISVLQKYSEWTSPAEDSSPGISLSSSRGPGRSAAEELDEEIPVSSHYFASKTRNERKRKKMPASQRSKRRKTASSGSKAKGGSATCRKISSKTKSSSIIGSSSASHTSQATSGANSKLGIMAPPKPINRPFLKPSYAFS
# Chain of Peroxisome proliferator-activated receptor delta (Homo sapiens) (Q03181 whole entry, looked up): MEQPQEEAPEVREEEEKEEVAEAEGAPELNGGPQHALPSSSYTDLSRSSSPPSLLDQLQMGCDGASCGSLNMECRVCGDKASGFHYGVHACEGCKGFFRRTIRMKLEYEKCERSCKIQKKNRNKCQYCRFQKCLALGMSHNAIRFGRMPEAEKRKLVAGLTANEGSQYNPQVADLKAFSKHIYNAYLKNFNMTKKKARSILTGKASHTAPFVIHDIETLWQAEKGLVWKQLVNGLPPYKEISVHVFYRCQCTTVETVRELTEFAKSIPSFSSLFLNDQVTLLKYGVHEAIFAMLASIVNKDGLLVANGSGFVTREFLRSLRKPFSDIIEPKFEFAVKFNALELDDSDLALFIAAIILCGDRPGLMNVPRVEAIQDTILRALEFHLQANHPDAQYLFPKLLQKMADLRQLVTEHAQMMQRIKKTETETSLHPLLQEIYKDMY
# Chain of Calcium and integrin-binding protein 1 (Homo sapiens) (Q99828 whole entry, looked up): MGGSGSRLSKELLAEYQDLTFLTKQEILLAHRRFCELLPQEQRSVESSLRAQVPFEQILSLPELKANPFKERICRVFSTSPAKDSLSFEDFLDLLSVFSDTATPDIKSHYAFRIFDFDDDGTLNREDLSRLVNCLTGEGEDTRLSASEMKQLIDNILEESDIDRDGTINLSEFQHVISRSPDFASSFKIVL
compound,measurement,setting,value
Cc1ccccc1C(=O)N1CCc2cc(N3CCC(NC(=O)Cc4ccccc4)C3)ccc21 (stereo not given),outcome,[1],inactive
Cc1cc(-c2nnc3n2CCCCC3)c(C)n1-c1cccnc1,outcome,[1],inactive
CC(C)C1C(=O)N2CCC[C@H]2[C@]2(O)O[C@](NC(=O)[C@@H]3C=C4c5cccc6[nH]cc(c56)C[C@H]4N(C)C3)(C(C)C)C(=O)N12 (stereo not given in full),outcome,[2],inactive
c1ccc(N2CCC3(CCNCC3)CC2)nc1,outcome,[2],inactive
O=C(O)C1=CCCN(CCOC(c2ccc(C(F)(F)F)cc2)c2ccc(C(F)(F)F)cc2)C1,Z-AUC,[3],-1.16 (inactive)
same,Z-AUC,[3]; measured here: PEO1 parental Z-AUC,-0.857
same,Z-AUC,[3]; measured here: PEO4 Z-AUC,-0.457
CCCN1CCc2cc(O)cc3c2C1Cc1ccc(O)c(O)c1-3 (stereo not given),outcome,[4],inactive
same,Potency,[5],inactive
CNCC[C@@H](Oc1ccc(C(F)(F)F)cc1)c1ccccc1,Potency,[5],inactive
CCCN1CCc2cccc3c2C1Cc1ccc(O)c(O)c1-3 (stereo not given),outcome,[4],inactive
CNC(=O)O/N=C/C(C)(C)SC,Potency,[6],inactive
same,Potency,[7],inactive
same,Potency,[8],inactive
same,Potency,[9],inactive
same,Potency,[10],inactive
same,outcome,[11],inactive
C[C@]12CC[C@H](O)CC1=CCC1C2CC[C@]2(C)C(=O)CC[C@@H]12 (stereo not given in full),outcome,[4],inactive
same,Potency,[5],inactive
C=CCc1ccc2c(c1)OCO2,Potency,[12],inactive
same,Potency,[6],inactive
same,caspase-3 activation,[13],-4.3% (inactive)
same,Potency,[14],inactive
same,Potency,[7],inactive
same,Potency,[8],inactive
same,Potency,[15],inactive
same,Potency,[16],inactive
same,Potency,[17],inactive
same,Potency,[10],inactive
same,Potency,[18],inactive
same,outcome,[19],inactive
c1ccc(N=Nc2ccccc2)cc1,Potency,[12],inactive
same,Potency,[6],inactive
same,Potency,[14],inactive
same,outcome,[20],inactive
same,Potency,[9],inactive
same,Potency,[16],inactive
same,Potency,[17],inactive
same,Potency,[10],inactive
same,Potency,[18],inactive
same,outcome,[19],inactive
ClC1=C(Cl)C2(Cl)C3C(Cl)C=CC3C1(Cl)C2(Cl)Cl (stereo not given),outcome,[20],inactive
same,Potency,[8],inactive
same,Potency,[17],inactive
same,Potency,[18],inactive
same,outcome,[11],inactive
same,outcome,[19],inactive
CCOCN(C(=O)CCl)c1c(C)cccc1CC,caspase-3 activation,[13],-0.109% (inactive)
same,outcome,[20],inactive
same,Potency,[15],50.1 µM (active)
C/C=C/c1ccc2c(c1)OCO2,caspase-3 activation,[13],0.0142% (inactive)
same,Potency,[14],inactive
same,Potency,[7],inactive
same,Potency,[8],inactive
same,Potency,[9],inactive
same,Potency,[15],inactive
same,Potency,[16],inactive
same,Potency,[17],inactive
same,Potency,[10],inactive
same,outcome,[19],inactive
O=S1OCC2C(CO1)C1(Cl)C(Cl)=C(Cl)C2(Cl)C1(Cl)Cl (stereo not given),Potency,[12],inactive
ClC1=C(Cl)C2(Cl)C3C4C=CC(C4)C3C1(Cl)C2(Cl)Cl (stereo not given),caspase-3 activation,[13],2.47% (inactive)
same,Potency,[14],39.8 µM (active)
same,Potency,[18],inactive
same,outcome,[11],inactive
